Compound activity deposited in PubChem BioAssay by several laboratories.
This is a sample that favours compounds with a hit; in the whole collection about 4.7% have one here.
TIM10 inh = growth inhibitors of TIM10 yeast strain; inhibition, % at 10 µM; AID 463195; 330,000 tested, 1.4% active; S. cerevisiae TIM10 strain growth, BacTiter-Glo luminescence, 24 h;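 active = inhibition of 40% or more at the single tested concentration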;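 note: wild-type TIM10 isogenic control strain grown at permissive 25 °C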
tim23-1 inh = growth inhibitors of tim23-1 mutant yeast; S. cerevisiae tim23-1 growth, BacTiter-Glo luminescence, 24 h; inhibition, % at 20 µM; 330,000 tested, 1.3% active; AID 463212;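 active = growth inhibition of the mutant yeast at or above 50%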;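 note: temperature-sensitive mutant grown at 25 °C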
SKKanGAS inh = SKKanGAS growth inhibition; S. pyogenes SKKanGAS, kanamycin growth, BacTiter-Glo, 6 h; 300,000 tested, 1.3% active; inhibition, % at 7.5 µM;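 active = mean replicate score, as percent of positive control median, at least 50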;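 note: strain carries kanamycin resistance gene driven by streptokinase promoter and grows in 40 µg/ml kanamycin; loss of luminescence reflects streptokinase promoter inhibition or plain growth inhibition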
tim10-1 inh = growth inhibitors of tim10-1 mutant yeast; S. cerevisiae tim10-1 ts strain growth, BacTiter-Glo, 24 h; inhibition, % at 20 µM; 330,000 tested, 2.2% active;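 active = inhibition of at least 40%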;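 note: mutant grown at 25 °C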
PfHsp90 set2 = growth inhibition of yeast expressing Plasmodium Hsp90; inhibition, % at 9.4 µM; S. cerevisiae expressing PfHsp90, BacTiter-Glo ATP, 48 h; yeast lacking PDR1 and PDR3 efflux regulators; AID 504621; 310,000 tested, 0.32% active;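 active = every replicate shows inhibition above about 80%, whatever the replicate mean, limit read from the data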
EBI2 block = antagonists of human EBI2 receptor | EBI2 beta-arrestin recruitment, luminescence, 7a,25-OHC stimulated | inhibition, % at 5 µM | AID 651636 | 360,000 tested, 0.81% active; in the data active = inhibition above about 38%;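 note: enzyme fragment complementation signal reports receptor beta-arrestin coupling in cells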
Target sequence (P32249 whole entry, looked up, the tested form may be a part): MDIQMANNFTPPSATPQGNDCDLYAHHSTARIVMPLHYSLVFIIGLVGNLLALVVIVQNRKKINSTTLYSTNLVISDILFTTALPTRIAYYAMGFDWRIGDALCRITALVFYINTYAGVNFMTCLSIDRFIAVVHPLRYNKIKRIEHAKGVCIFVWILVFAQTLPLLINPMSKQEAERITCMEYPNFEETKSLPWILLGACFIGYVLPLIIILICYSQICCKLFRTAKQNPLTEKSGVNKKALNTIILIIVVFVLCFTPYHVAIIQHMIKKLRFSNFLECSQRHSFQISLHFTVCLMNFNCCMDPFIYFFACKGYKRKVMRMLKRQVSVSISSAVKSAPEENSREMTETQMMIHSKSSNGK
Large screens that a line does not name were inactive.

Cc1ccc(S(=O)(=O)c2nc(S(C)(=O)=O)sc2N2CCCCCC2)cc1	none
COc1ccc(C(=O)NC(=S)NNC(=O)COc2ccccc2)cc1	SKKanGAS inh 88.4
C/C(CC(=O)Nc1cc(C)ccn1)=N\NC(=O)c1cccc(C)c1O	PfHsp90 set2 101.1
CCNC(=S)NNC(=O)c1cc(Br)cs1	none
COc1cc(/C=C/C(=O)OC2CC3CCC2(C)C3(C)C)ccc1O (stereo not drawn)	SKKanGAS inh 60.7
Cc1cc(C)cc(OCC(=O)NNC(=O)CC(C)c2ccccc2)c1 (stereo not drawn)	none (no result: TIM10 inh, tim23-1 inh, SKKanGAS inh, tim10-1 inh, PfHsp90 set2)
CN(C)c1ccc(/C=C/c2c([N+](=O)[O-])c(=O)n(C)c(=O)n2C)cc1	SKKanGAS inh 52.3
COc1cccc(COC(=O)c2sc3nc4n(c(=O)c3c2C)CCC4)c1OC	SKKanGAS inh 93
CC1(c2nnc(Cc3ccccc3)o2)CC(c2ccccc2[N+](=O)[O-])=NO1 (stereo not drawn)	PfHsp90 set2 108
O=C1C=C(c2cccc(Cl)c2)C[C@@H](c2ccc3c(c2)OCO3)C1	none (no result: SKKanGAS inh)
CCC(=O)NC(c1ccc(OC)c(OC)c1)c1cc(Cl)c2cccnc2c1O (stereo not drawn)	SKKanGAS inh 56 (no result: TIM10 inh, tim23-1 inh, tim10-1 inh)
CCc1ccc(N(CC(=O)NCc2ccco2)C(=O)CCC(=O)Nc2ccccn2)cc1	none
Cc1nc(-n2[nH]c3c(c2=O)CCCC3)[nH]c(=O)c1Cc1ccccc1	SKKanGAS inh 95
CCC(=O)NC(c1cccs1)c1ccc2cccnc2c1O (stereo not drawn)	PfHsp90 set2 114
COC(=O)c1c(C)nc2ccccc2c1C(=O)O	none
O=c1c(O)c(-c2cc(O)c(O)c(O)c2)oc2cc(O)cc(O)c12	none (no result: SKKanGAS inh)
COc1cc(/C=C2\S/C(=N/S(=O)(=O)c3ccccc3)NC2=O)c([N+](=O)[O-])cc1OC	SKKanGAS inh 68.1
COc1ccc(S(=O)(=O)NC(C)c2ccc3c(c2)OCCO3)cc1 (stereo not drawn)	none (no result: TIM10 inh, tim23-1 inh, SKKanGAS inh, tim10-1 inh, PfHsp90 set2)
Cc1ccc(N2C(=O)C3CC(c4ccccc4)=C4C5C=CC(C6C(=O)N(c7ccc(C)cc7)C(=O)C56)C4C3C2=O)cc1 (stereo not drawn)	SKKanGAS inh 65.4
O=C(O)c1ccc(Oc2cc(Oc3ccc(C(=O)O)cc3)cc([N+](=O)[O-])c2)cc1	none
CC[C@@H](C(=O)[C@@H](C)[C@@H](O)[C@H](C)CCc1ccc(C)c(O)c1C(=O)O)[C@H]1O[C@](CC)([C@H]2CC[C@](O)(CC)[C@H](C)O2)C[C@@H]1C	SKKanGAS inh 108
Nc1c(-c2ccccc2)cnn1-c1ccccc1	none
CCCCC(=O)NC(c1ccccc1OC)c1ccc2cccnc2c1O (stereo not drawn)	PfHsp90 set2 106
COc1ccc(Oc2ccc3c(C(F)(F)F)cc(C(F)(F)F)nc3n2)cc1	none
CCOc1ccc(-c2nnc(NC(=O)c3ccc(OCC(C)C)c(OC)c3)o2)cc1	SKKanGAS inh 115
COc1ccc(OC(=O)N2C/C(=C/c3ccccc3)C(=O)/C(=C\c3ccccc3)C2)cc1	EBI2 block 55.6 (no result: TIM10 inh, tim23-1 inh, SKKanGAS inh, tim10-1 inh)
CC(=O)Nc1ccc(S(=O)(=O)N(CC(=O)NCC2CCCO2)Cc2ccccc2Cl)cc1 (stereo not drawn)	none (no result: TIM10 inh, tim23-1 inh, SKKanGAS inh, tim10-1 inh, PfHsp90 set2)
CC(C)c1ccc(C(=O)N2CCCCC2c2cc(C(=O)NCc3cccnc3)no2)cc1 (stereo not drawn)	none (no result: TIM10 inh, tim23-1 inh, SKKanGAS inh, tim10-1 inh, PfHsp90 set2)
CC(C)C[C@H](NC(=O)c1nc[nH]c1C(=O)N[C@@H](CC(C)C)C(=O)OC(C)(C)C)C(=O)OC(C)(C)C	SKKanGAS inh 87
Cc1nn(Cc2ccc(Cl)cc2Cl)c(C)c1NC(=O)NC12CC3CC(CC(C3)C1)C2	SKKanGAS inh 51
C/C(=N\NC(=O)C(c1ccccc1)c1ccccc1)c1ccccn1	SKKanGAS inh 69.5
Cc1cc2oc(=O)cc(CN3CCN(c4ccccc4)CC3)c2cc1Cl	none (no result: TIM10 inh, tim23-1 inh, SKKanGAS inh, tim10-1 inh, PfHsp90 set2)
CCn1nnc(NC(=S)NC(=O)c2ccc(-c3cccc(Cl)c3)o2)n1	none
O=S1(=O)CC(N2CCCC2)CN1Cc1ccccc1 (stereo not drawn)	none (no result: TIM10 inh, tim23-1 inh, SKKanGAS inh, tim10-1 inh, PfHsp90 set2)
Cc1nn(C(C)C(=O)NC(C)CCc2ccccc2)c(=O)c2cc3occc3n12 (stereo not drawn)	none
Cc1ccc(/C=C2/Sc3ccc(C(=O)N4CCN(C)CC4)cc3NC2=O)cc1	SKKanGAS inh 53.7
Clc1ccc2c(N/N=C/c3cccc(Br)c3)ccnc2c1	SKKanGAS inh 82 (no result: TIM10 inh, tim23-1 inh, tim10-1 inh)
O=C(O)C(Cc1c[nH]c2ccccc12)N1C(=O)C2C3c4ccccc4C(c4ccccc43)[C@@H]2C1=O (stereo partly drawn)	none
COc1nc(C)cc(C)c1S(=O)(=O)c1ccccc1C	none
c1ccc(-c2nnc(-c3ccccn3)nn2)nc1	none
CC(C)[C@@H]1Cc2[nH][nH]c(=O)c2[C@H](C(C)C)O1	none (no result: TIM10 inh, tim23-1 inh, SKKanGAS inh, tim10-1 inh, PfHsp90 set2)
c1ccc(-c2nc(N3CCCCCC3)c3ccccc3n2)nc1	SKKanGAS inh 108.7 (no result: PfHsp90 set2)
C=C1CC(COc2ccc3c(C)c(Cl)c(=O)oc3c2)(c2ccccc2)OC1=O (stereo not drawn)	EBI2 block 56 (no result: TIM10 inh, tim23-1 inh, SKKanGAS inh, tim10-1 inh)
CC1=Nc2ccccc2/C1=C/c1sc(=N)n(-c2nccs2)c1O	SKKanGAS inh 98.2
COc1ccc(S(=O)(=O)N2CCCCC2c2cc(C(=O)N3CCOCC3)no2)cc1 (stereo not drawn)	none (no result: TIM10 inh, tim23-1 inh, SKKanGAS inh, tim10-1 inh, PfHsp90 set2)
c1ccc(N2CCN(c3cccc(-c4cc5ccccc5s4)n3)CC2)nc1	none (no result: TIM10 inh, tim23-1 inh, SKKanGAS inh, tim10-1 inh, PfHsp90 set2)
Cc1[nH]n(-c2ccccc2)c(=O)c1C=Nc1cccc2cccnc12	EBI2 block 95.7
O=C(C=Cc1ccccc1)N1CCCCC1	none (no result: TIM10 inh, tim23-1 inh, SKKanGAS inh, tim10-1 inh)
O=c1c2c(nc3c(-c4ccc(Cl)cc4)c[nH]n13)CCCC2	SKKanGAS inh 71.0
CN1CCN(CCC(=O)N/N=C/c2cc3c(cc2[N+](=O)[O-])OCO3)CC1	none
C=CCN(C(=O)c1ccc2snnc2c1)c1ccccc1	none
CCCOC(=O)c1ccc(Oc2cn[nH]c2-c2ccc(OCC(=O)NN)cc2O)cc1	SKKanGAS inh 82.8
COc1ccc(N2CCN(C(=O)c3sc4nc(-c5ccc(F)cc5)cn4c3C)CC2)cc1	none
CSc1cccc(-c2nnc(NC(=O)c3cccc(N4C(=O)CCC4=O)c3)o2)c1	SKKanGAS inh 85
O=C(Nc1nnc(C2=COCCO2)o1)c1ccc(Cc2ccccc2)cc1	SKKanGAS inh 93.3 (no result: PfHsp90 set2)
Cc1ccc2c(c1)c(C)c(C)n2CC(O)Cn1nc(C)c(Br)c1C (stereo not drawn)	SKKanGAS inh 58.8
CCS(=O)(=O)N1Cc2ccccc2CC1C(=O)Nc1nc(C)cs1 (stereo not drawn)	none
O=C(Nc1ccc(F)c(Cl)c1)c1cc(C2CCCCN2C(=O)c2cccs2)on1 (stereo not drawn)	none (no result: TIM10 inh, tim23-1 inh, SKKanGAS inh, tim10-1 inh, PfHsp90 set2)
CCCCC[n+]1ccn(C2=C([O-])c3ccccc3C(=O)/C2=N\S(=O)(=O)c2ccc(Br)cc2)c1	SKKanGAS inh 97
CCc1noc(C)c1C(=O)OCC(=O)NC(=O)c1ccccc1	SKKanGAS inh 50
COc1cccc(N2CCN(C(=O)c3cc4c(s3)CCCCC4)CC2)c1	none (no result: SKKanGAS inh)
C[C@@H](CSc1ccccc1)CN1CC[C@H](O)CCC1=O	none
O=C(C1=C[C@H](c2csc3ccccc23)C[C@H](OCc2ccc(CO)cc2)O1)N1CCN(Cc2ccc3c(c2)OCO3)CC1	EBI2 block 51.2 (no result: PfHsp90 set2)
